{
  "source": "the supplement of paper PMC10037445",
  "key": {"RAW-Dual [1]": {"system": "RAW-Dual", "experiment": "NF-kB SEAP reporter activity, fold change vs agonist alone; cytotoxicity flag (confluency mask): not cytotoxic; higher = enhanced NF-kB activity", "method_in_brief": "(§1)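 RAW-Dual macrophages were seeded in DMEM at 50,000 cells/well in 384-well plates, given 50 nL of library stock by pin tool, and given a PRR agonist 1 h later. Plates were held at 37 °C, 5% CO2 for 20 hours, after which supernatant was read for IRF by QuantiLuc luminescence and for NF-κB by QuantiBlue absorbance at 620 nm. Reporter activity is expressed as fold change over wells that received agonist alone. A well was called cytotoxic when IncuCyte confluency fell below 70% of agonist controls in both mask sets.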"}, "RAW-Dual [2]": {"system": "RAW-Dual", "experiment": "NF-kB SEAP reporter activity, fold change vs agonist alone; higher = enhanced NF-kB activity", "conditions": "cytotoxicity flag (confluency mask): not cytotoxic", "method_in_brief": "as §1"}, "[3]": {"conditions": "agonist: ODN 1826 (TLR9) 0.5 ug/mL"}, "[4]": {"conditions": "agonist: Pam2CSK4 (TLR2/6) 0.1 ug/mL"}, "[5]": {"conditions": "agonist: Pam3CSK4 (TLR2/1) 0.1 ug/mL"}, "[6]": {"conditions": "library stock concentration (final ~1000-fold dilution): 10 mM, agonist: Imiquimod (TLR7) […]"}, "[7]": {"conditions": "library stock concentration (final ~1000-fold dilution): 10 mM, agonist: MPLA (TLR4) […]"}},
  "note": "Values joined by “and” are separate entries in the source; they are usually repeats but may differ in a detail not shown here. Equal values may be shown once. In all, about 2,900 compounds were measured (“NF-kB SEAP reporter activity, fold change vs agonist alone”: median about 0.99, highest 2% from about 2.6 on). This is one part of a sample in which the highest values are shown more often than they occur.",
  "data": [
    {"smiles": "N#Cc1ncccn1", "note": "(library stock concentration (final ~1000-fold dilution): 2 mM)", "values": [
      {"measurement": "NF-kB SEAP reporter activity", "setting": "RAW-Dual [1]; agonist: LPS (TLR4) 0.1 ug/mL", "result": 1.32},
      {"measurement": "NF-kB SEAP reporter activity", "setting": "RAW-Dual [1]; [3]", "result": 1.02},
      {"measurement": "NF-kB SEAP reporter activity", "setting": "RAW-Dual [1]; [4]", "result": 1.09},
      {"measurement": "NF-kB SEAP reporter activity", "setting": "RAW-Dual [1]; [5]", "result": 1.05}
    ]},
    {"smiles": "O=C(O)c1ccc(O)c2ncccc12", "values": [
      {"measurement": "NF-kB SEAP reporter activity", "setting": "RAW-Dual [2]; [6]", "result": 1.05},
      {"measurement": "NF-kB SEAP reporter activity", "setting": "RAW-Dual [2]; [7]", "result": 1.03}
    ]},
    {"smiles": "N#Cc1ncccn1", "values": [
      {"measurement": "NF-kB SEAP reporter activity", "setting": "RAW-Dual [2]; library stock concentration (final ~1000-fold dilution): 2 mM, agonist: Imiquimod (TLR7) […]", "result": 1},
      {"measurement": "NF-kB SEAP reporter activity", "setting": "RAW-Dual [2]; library stock concentration (final ~1000-fold dilution): 2 mM, agonist: MPLA (TLR4) […]", "result": 1}
    ]},
    {"smiles": "CCn1cc(C(=O)O)c(=O)c2cc(F)c(N3CCN(C)CC3)cc21.CS(=O)(=O)O.O.O", "values": [
      {"measurement": "NF-kB SEAP reporter activity", "setting": "RAW-Dual [2]; [6]", "result": 0.752},
      {"measurement": "NF-kB SEAP reporter activity", "setting": "RAW-Dual [2]; [7]", "result": 0.814}
    ]},
    {"smiles": "CCn1cc(C(=O)O)c(=O)c2cc(F)c(N3CCN(C)CC3)cc21.CS(=O)(=O)O.O.O", "note": "(library stock concentration (final ~1000-fold dilution): 10 mM)", "values": [
      {"measurement": "NF-kB SEAP reporter activity", "setting": "RAW-Dual [1]; agonist: LPS (TLR4) 0.1 ug/mL", "result": 1.38},
      {"measurement": "NF-kB SEAP reporter activity", "setting": "RAW-Dual [1]; [3]", "result": 0.867},
      {"measurement": "NF-kB SEAP reporter activity", "setting": "RAW-Dual [1]; [4]", "result": 1.01},
      {"measurement": "NF-kB SEAP reporter activity", "setting": "RAW-Dual [1]; [5]", "result": 1.01}
    ]},
    {"smiles": "Cl.Cl.OC(CN1CCN(c2cccc(Cl)c2)CC1)C(c1ccccc1)c1ccccc1", "note": "(centres undefined)", "values": [
      {"measurement": "NF-kB SEAP reporter activity", "setting": "RAW-Dual [2]; [6]", "result": 1.33},
      {"measurement": "NF-kB SEAP reporter activity", "setting": "RAW-Dual [2]; [7]", "result": 1.04}
    ]},
    {"smiles": "Cl.Cl.OC(CN1CCN(c2cccc(Cl)c2)CC1)C(c1ccccc1)c1ccccc1", "note": "(centres undefined) (library stock concentration (final ~1000-fold dilution): 10 mM)", "values": [
      {"measurement": "NF-kB SEAP reporter activity", "setting": "RAW-Dual [1]; agonist: LPS (TLR4) 0.1 ug/mL", "result": 0.841},
      {"measurement": "NF-kB SEAP reporter activity", "setting": "RAW-Dual [1]; [3]", "result": 1.02},
      {"measurement": "NF-kB SEAP reporter activity", "setting": "RAW-Dual [1]; [4]", "result": 0.761},
      {"measurement": "NF-kB SEAP reporter activity", "setting": "RAW-Dual [1]; [5]", "result": 0.956}
    ]},
    {"smiles": "CC(=O)OC1CC2CCC3C(CCC4(C)C3CC([N+]3(C)CCCCC3)C4OC(C)=O)C2(C)CC1N1CCCCC1", "note": "(centres undefined)", "values": [
      {"measurement": "NF-kB SEAP reporter activity", "setting": "RAW-Dual [2]; [6]", "result": 0.939},
      {"measurement": "NF-kB SEAP reporter activity", "setting": "RAW-Dual [2]; [7]", "result": 0.965}
    ]},
    {"smiles": "CC(=O)OC1CC2CCC3C(CCC4(C)C3CC([N+]3(C)CCCCC3)C4OC(C)=O)C2(C)CC1N1CCCCC1", "note": "(centres undefined) (library stock concentration (final ~1000-fold dilution): 10 mM)", "values": [
      {"measurement": "NF-kB SEAP reporter activity", "setting": "RAW-Dual [1]; agonist: LPS (TLR4) 0.1 ug/mL", "result": 1.04},
      {"measurement": "NF-kB SEAP reporter activity", "setting": "RAW-Dual [1]; [3]", "result": 1.02},
      {"measurement": "NF-kB SEAP reporter activity", "setting": "RAW-Dual [1]; [4]", "result": 0.945},
      {"measurement": "NF-kB SEAP reporter activity", "setting": "RAW-Dual [1]; [5]", "result": 1.01}
    ]},
    {"smiles": "CCOC(=O)/C=C/c1ccc(O)c(O)c1", "note": "(library stock concentration (final ~1000-fold dilution): 10 mM)", "values": [
      {"measurement": "NF-kB SEAP reporter activity", "setting": "RAW-Dual [1]; agonist: LPS (TLR4) 0.1 ug/mL", "result": "0.633 and 0.814"},
      {"measurement": "NF-kB SEAP reporter activity", "setting": "RAW-Dual [1]; [3]", "result": "0.407 and 0.651"},
      {"measurement": "NF-kB SEAP reporter activity", "setting": "RAW-Dual [1]; [4]", "result": "0.658 and 0.524"},
      {"measurement": "NF-kB SEAP reporter activity", "setting": "RAW-Dual [1]; [5]", "result": "0.563 and 0.481"}
    ]},
    {"smiles": "NS(=O)(=O)NCCNc1nonc1C(=Nc1ccc(F)c(Br)c1)NO", "note": "(library stock concentration (final ~1000-fold dilution): 10 mM)", "values": [
      {"measurement": "NF-kB SEAP reporter activity", "setting": "RAW-Dual [1]; agonist: LPS (TLR4) 0.1 ug/mL", "result": 1.01},
      {"measurement": "NF-kB SEAP reporter activity", "setting": "RAW-Dual [1]; [3]", "result": 0.936},
      {"measurement": "NF-kB SEAP reporter activity", "setting": "RAW-Dual [1]; [4]", "result": 0.922},
      {"measurement": "NF-kB SEAP reporter activity", "setting": "RAW-Dual [1]; [5]", "result": 0.961}
    ]},
    {"smiles": "NS(=O)(=O)NCCNc1nonc1C(=Nc1ccc(F)c(Br)c1)NO", "values": [
      {"measurement": "NF-kB SEAP reporter activity", "setting": "RAW-Dual [2]; [6]", "result": 0.862},
      {"measurement": "NF-kB SEAP reporter activity", "setting": "RAW-Dual [2]; [7]", "result": 0.907}
    ]},
    {"smiles": "CCCC(=O)Nc1ccc(OCC(O)CNC(C)C)c(C(C)=O)c1.Cl", "note": "(centres undefined)", "values": [
      {"measurement": "NF-kB SEAP reporter activity", "setting": "RAW-Dual [2]; [6]", "result": 1},
      {"measurement": "NF-kB SEAP reporter activity", "setting": "RAW-Dual [2]; [7]", "result": 1.08}
    ]},
    {"smiles": "CCN(CC)C(=O)Nc1ccc(OCC(O)CNC(C)(C)C)c(C(C)=O)c1.Cl", "note": "(centres undefined)", "values": [
      {"measurement": "NF-kB SEAP reporter activity", "setting": "RAW-Dual [2]; [6]", "result": 2.4},
      {"measurement": "NF-kB SEAP reporter activity", "setting": "RAW-Dual [2]; [7]", "result": 2.24}
    ]},
    {"smiles": "CCN(CC)C(=O)Nc1ccc(OCC(O)CNC(C)(C)C)c(C(C)=O)c1.Cl", "note": "(centres undefined) (library stock concentration (final ~1000-fold dilution): 10 mM)", "values": [
      {"measurement": "NF-kB SEAP reporter activity", "setting": "RAW-Dual [1]; agonist: LPS (TLR4) 0.1 ug/mL", "result": 3.5},
      {"measurement": "NF-kB SEAP reporter activity", "setting": "RAW-Dual [1]; [3]", "result": 2.46},
      {"measurement": "NF-kB SEAP reporter activity", "setting": "RAW-Dual [1]; [4]", "result": 1.6},
      {"measurement": "NF-kB SEAP reporter activity", "setting": "RAW-Dual [1]; [5]", "result": 3.15}
    ]},
    {"smiles": "CC(C)(C)NCC(O)COc1cccc2c1CCC(=O)N2.Cl", "note": "(centres undefined) (library stock concentration (final ~1000-fold dilution): 10 mM)", "values": [
      {"measurement": "NF-kB SEAP reporter activity", "setting": "RAW-Dual [1]; agonist: LPS (TLR4) 0.1 ug/mL", "result": 1.11},
      {"measurement": "NF-kB SEAP reporter activity", "setting": "RAW-Dual [1]; [3]", "result": 1.05},
      {"measurement": "NF-kB SEAP reporter activity", "setting": "RAW-Dual [1]; [4]", "result": 1.04},
      {"measurement": "NF-kB SEAP reporter activity", "setting": "RAW-Dual [1]; [5]", "result": 1.11}
    ]},
    {"smiles": "CC(C)(C)NCC(O)COc1cccc2c1CCC(=O)N2.Cl", "note": "(centres undefined)", "values": [
      {"measurement": "NF-kB SEAP reporter activity", "setting": "RAW-Dual [2]; [6]", "result": 1.02},
      {"measurement": "NF-kB SEAP reporter activity", "setting": "RAW-Dual [2]; [7]", "result": 1.07}
    ]},
    {"smiles": "CCCC(=O)Nc1ccc(OCC(O)CNC(C)C)c(C(C)=O)c1.Cl", "note": "(centres undefined) (library stock concentration (final ~1000-fold dilution): 10 mM)", "values": [
      {"measurement": "NF-kB SEAP reporter activity", "setting": "RAW-Dual [1]; agonist: LPS (TLR4) 0.1 ug/mL", "result": 1.54},
      {"measurement": "NF-kB SEAP reporter activity", "setting": "RAW-Dual [1]; [3]", "result": 1.08},
      {"measurement": "NF-kB SEAP reporter activity", "setting": "RAW-Dual [1]; [4]", "result": 1.11},
      {"measurement": "NF-kB SEAP reporter activity", "setting": "RAW-Dual [1]; [5]", "result": 1.16}
    ]}
  ]
}
